{"source": "PubChem BioAssay (NCATS)", "key": {"[1]": {"molecular_target": "Luciferin 4-monooxygenase (Photinus pyralis) (UniProt P08659)", "sequence (P08659 whole entry, looked up)": "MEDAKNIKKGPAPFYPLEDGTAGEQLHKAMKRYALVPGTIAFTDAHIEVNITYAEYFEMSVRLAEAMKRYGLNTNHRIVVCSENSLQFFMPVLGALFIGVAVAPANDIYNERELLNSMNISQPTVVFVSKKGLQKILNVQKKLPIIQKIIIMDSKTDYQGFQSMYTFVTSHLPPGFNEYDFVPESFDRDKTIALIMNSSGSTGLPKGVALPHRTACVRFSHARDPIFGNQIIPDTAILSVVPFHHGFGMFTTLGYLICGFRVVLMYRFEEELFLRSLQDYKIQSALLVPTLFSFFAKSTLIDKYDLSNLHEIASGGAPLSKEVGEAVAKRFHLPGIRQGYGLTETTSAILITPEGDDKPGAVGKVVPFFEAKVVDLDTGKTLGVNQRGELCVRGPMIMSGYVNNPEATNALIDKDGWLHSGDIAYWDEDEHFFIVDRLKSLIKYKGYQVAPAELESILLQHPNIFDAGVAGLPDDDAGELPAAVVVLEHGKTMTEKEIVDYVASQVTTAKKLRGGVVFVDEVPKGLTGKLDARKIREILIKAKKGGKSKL", "assay": "Biochemical firefly luciferase enzyme assay for NPC (AID 624030); further: series mostly up to about 59 µM; nearly all actives have a fitted effect of over 70% in size", "summary_of_the_method": "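Purified P. pyralis luciferase at 10 nM in 50 mM Tris Acetate (final), luminescence read within 5 minutes of enzyme addition to compounds. Activity normalised to PTC124 versus DMSO; concentration-response curves classed by r2, magnitude and activity.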"}, "[2]": {"assay": "S16 Schwann cell viability assay (CellTiter-Glo assay) (AID 624031); further: nearly all actives have a fitted effect of over 70% in size; further: potency means the concentration at half of the fitted maximal effect", "summary_of_the_method": "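Rat S16 Schwann cells without reporter constructs received compound or DMSO for 24 h at 37 °C under 5% CO2. Cellular ATP was then quantified by CellTiter-Glo luminescence, with vehicle wells defined as 0% activity and cell-free wells as reference.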"}, "[3]": {"assay": "S16 Schwann cell PMP22 intronic element firefly luciferase assay (AID 624032); further: nearly all actives have a fitted effect of over 30% in size; further: potency means the concentration at half of the fitted maximal effect", "summary_of_the_method": "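Rat S16 Schwann cells stably carrying firefly luciferase driven by a PMP22 intronic element, in 10% FBS, treated 24 h at 37 C. ONE-Glo luminescence normalized to PTC124 control and DMSO (0%); curves classed by r2, magnitude and activity.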"}, "[4]": {"assay": "S16 Schwann cell PMP22 intronic element beta-lactamase assay (AID 624044; calls by dose curve; further: nearly all actives have a fitted effect of over 15% in size)", "summary_of_the_method": "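Rat S16 Schwann cells with beta-Lac driven by a PMP22 intronic element, compound-treated 24 h at 37 °C. LiveBLAzer FRET B/G read: 460 nm normalized to potassium clavulanate vs DMSO; 535 nm FRET as viability; concentration-effect curves classified.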"}}, "note": "Inconclusive results are not listed. Where a call stands in place of a potency, no number is given. Active and inactive are the calls of the source. Unless noted, the call rests on the fitted dose curve; in most records, active means well fitted curve in the direction sought with a large enough effect; inconclusive means small, poorly fitted or top-dose-only effect, or another doubt; inactive means no such curve, though single readings can be large; an effect the other way counts as inactive or inconclusive.", "data": [{"smiles": "CCCCCCCCCCCCCCCC(=O)NCCO", "values": [{"measurement": "Potency", "setting": "[1]", "result": "inactive"}, {"measurement": "Potency", "setting": "[2]", "result": "inactive"}, {"measurement": "Potency", "setting": "[3]", "result": "inactive"}, {"measurement": "Potency", "setting": "[4]", "result": "inactive"}]}, {"smiles": "C[C@H](N)[C@H](O)c1cccc(O)c1", "values": [{"measurement": "Potency", "setting": "[1]", "result": "inactive"}, {"measurement": "Potency", "setting": "[4]", "result": "inactive"}]}, {"smiles": "Nc1ccc(S(=O)(=O)Nc2ccc(Cl)nn2)cc1", "values": [{"measurement": "Potency", "setting": "[1]", "result": "inactive"}, {"measurement": "Potency", "setting": "[2]", "result": "inactive"}, {"measurement": "Potency", "setting": "[3]", "result": "inactive"}]}, {"smiles": "Nc1nc2c(ncn2CCC(CO)CO)c(=O)[nH]1", "values": [{"measurement": "Potency", "setting": "[1]", "result": "inactive"}, {"measurement": "Potency", "setting": "[2]", "result": "inactive"}, {"measurement": "Potency", "setting": "[3]", "result": "inactive"}]}, {"smiles": "CC(C)(C(=O)O)c1ccc(C(O)CCCN2CCC(C(O)(c3ccccc3)c3ccccc3)CC2)cc1", "note": "(stereo unspecified)", "values": [{"measurement": "Potency", "setting": "[1]", "result": "inactive"}]}, {"smiles": "O=C(O)Cc1sc(-c2ccccc2)nc1-c1ccc(Cl)cc1", "values": [{"measurement": "Potency", "setting": "[1]", "result": "inactive"}]}, {"smiles": "CC(C)c1c(C(=O)Nc2ccccc2)c(-c2ccccc2)c(-c2ccc(F)cc2)n1CC[C@@H](O)C[C@@H](O)CC(=O)O", "values": [{"measurement": "Potency", "setting": "[1]", "result": "inactive"}, {"measurement": "Potency", "setting": "[2]", "result": "inactive"}, {"measurement": "Potency", "setting": "[3]", "result": "inactive"}]}, {"smiles": "Cn1c(=O)c2c(ncn2CC2OCCO2)n(C)c1=O", "values": [{"measurement": "Potency", "setting": "[1]", "result": "inactive"}]}, {"smiles": "CC(C)(C)C(=O)C(Oc1ccc(Cl)cc1)n1ccnc1", "note": "(stereo unspecified)", "values": [{"measurement": "Potency", "setting": "[1]", "result": "inactive"}, {"measurement": "Potency", "setting": "[2]", "result": "inactive"}, {"measurement": "Potency", "setting": "[4]", "result": "inactive"}]}, {"smiles": "CCN(CC)CCNC(=O)c1c(C)[nH]c(/C=C2\\C(=O)Nc3ccc(F)cc32)c1C", "values": [{"measurement": "Potency", "setting": "[1]", "result": "inactive"}, {"measurement": "Potency", "setting": "[4]", "result": "inactive"}]}, {"smiles": "Cc1ccc2nc(N)[nH]c(=O)c2c1Sc1ccncc1", "values": [{"measurement": "Potency", "setting": "[1]", "result": "inactive"}, {"measurement": "Potency", "setting": "[2]", "result": "inactive"}]}, {"smiles": "COc1ccc2[nH]c(S(=O)Cc3ncc(C)c(OC)c3C)nc2n1", "note": "(stereo unspecified)", "values": [{"measurement": "Potency", "setting": "[3]", "result": "inactive"}, {"measurement": "Potency", "setting": "[4]", "result": "inactive"}]}, {"smiles": "Nc1ncnc2c1ncn2[C@@H]1O[C@H](CO)[C@@H](O)[C@H]1O", "values": [{"measurement": "Potency", "setting": "[1]", "result": "inactive"}, {"measurement": "Potency", "setting": "[2]", "result": "inactive"}, {"measurement": "Potency", "setting": "[3]", "result": "inactive"}]}, {"smiles": "CSc1ccc2c(c1)N(CCC1CCCCN1C)c1ccccc1S2", "note": "(stereo unspecified)", "values": [{"measurement": "Potency", "setting": "[1]", "result": "inactive"}, {"measurement": "Potency", "setting": "[2]", "result": "32.2 µM (active)"}, {"measurement": "Potency", "setting": "[4]", "result": "inactive"}]}, {"smiles": "Cc1ccc(C(C)C)cc2c(C)ccc1-2", "values": [{"measurement": "Potency", "setting": "[1]", "result": "inactive"}, {"measurement": "Potency", "setting": "[2]", "result": "inactive"}, {"measurement": "Potency", "setting": "[4]", "result": "inactive"}]}, {"smiles": "COCCOC(=O)C1=C(C)NC(C)=C(C(=O)OC/C=C/c2ccccc2)C1c1cccc([N+](=O)[O-])c1", "note": "(stereo unspecified)", "values": [{"measurement": "Potency", "setting": "[1]", "result": "inactive"}, {"measurement": "Potency", "setting": "[3]", "result": "7.21 µM (active)"}, {"measurement": "Potency", "setting": "[4]", "result": "inactive"}]}, {"smiles": "CN(C)CCCN1c2ccccc2CCc2ccccc21", "values": [{"measurement": "Potency", "setting": "[1]", "result": "inactive"}, {"measurement": "Potency", "setting": "[2]", "result": "inactive"}]}]}
